This passage reports composite z-score and z-score results from PubChem BioAssay.

SMILES strings stand for the structures. Calls of active or inactive are those of the source.

The test system of experiment [1] is Plasmodium falciparum Sir2 (PF13_0152, Sir2A). The experiment can be described thus: pfSir2 binders on small-molecule microarrays, primary screen, biochemical, small-molecule microarray, 635 nm fluorescence (AID 1098).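 Also: score merges spot fluorescence intensity with its signal-to-noise ratio.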 The settings on record: small-molecule microarray binding, fluorescence 635 nm; higher = more signal.
A short description of experiment [2]: small-molecule microarray binders of probe aDKK1, primary screen, biochemical, biotinylated probe, 635/667 nm fluorescence (AID 1099).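 Also: score merges 667nm spot fluorescence with signal to noise across triplicate slides.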 As to conditions: higher = more signal.
Experiment [3] can be described thus: small-molecule microarray binders of probe aCHRDL2, primary screen, biochemical, biotinylated probe, 635/667 nm fluorescence (AID 1100). The settings on record: higher = more signal.
Experiment [4] can be described thus: splicing luciferase reporter signal modulators, primary screen, spliceosome inhibition project, cell-based, HEK293, splice +/- reporter (AID 1101).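 Also: HEK293 cells carrying a splicing-competent luciferase reporter gene; test concentration not given here.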 As to conditions: luminescence, 24 h, higher = more signal, called active from +8 up or from −8 down. In general terms: A reporter such as luciferase makes a cellular process visible.
The target of experiment [5] is Fibroblast growth factor 10 (Homo sapiens) (UniProt O15520). As to the kind of experiment: FGF10 binders on small-molecule microarrays, primary screen, biochemical, small-molecule microarray, 635 nm fluorescence (AID 1102). As to conditions: FGF10 binding, fluorescence 635 nm, higher = more signal.
Sequence of Fibroblast growth factor 10 (Homo sapiens) (O15520 whole entry, looked up): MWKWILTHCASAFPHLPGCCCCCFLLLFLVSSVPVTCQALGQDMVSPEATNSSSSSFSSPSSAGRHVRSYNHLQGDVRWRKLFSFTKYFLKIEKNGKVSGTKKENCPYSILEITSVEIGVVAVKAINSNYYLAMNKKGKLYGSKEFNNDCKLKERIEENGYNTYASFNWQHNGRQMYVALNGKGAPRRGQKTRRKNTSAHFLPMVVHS
Experiment [6] deals with glycogen synthase kinase-3 (GSK3A per assay name; protocol says GSK3B). The experiment can be described thus: GSK3 binders on small-molecule microarrays, primary screen, biochemical, small-molecule microarray, 635 nm fluorescence, GSK3A (AID 1103). Also: the record names both GSK3A and GSK3B. As to conditions: small-molecule microarray binding, fluorescence 635 nm; higher = more signal.
Experiment [7] deals with Epidermal growth factor receptor (Homo sapiens) (UniProt P00533). As to the kind of experiment: EGFR binders on small-molecule microarrays, primary screen, biochemical, small-molecule microarray, 635 nm fluorescence (AID 1104).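 Also: score merges 667 nm emission intensity with spot signal to noise over triplicate slides.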 The settings on record: EGFR binding, higher = more signal.
Sequence of Epidermal growth factor receptor (Homo sapiens) (P00533 whole entry, looked up): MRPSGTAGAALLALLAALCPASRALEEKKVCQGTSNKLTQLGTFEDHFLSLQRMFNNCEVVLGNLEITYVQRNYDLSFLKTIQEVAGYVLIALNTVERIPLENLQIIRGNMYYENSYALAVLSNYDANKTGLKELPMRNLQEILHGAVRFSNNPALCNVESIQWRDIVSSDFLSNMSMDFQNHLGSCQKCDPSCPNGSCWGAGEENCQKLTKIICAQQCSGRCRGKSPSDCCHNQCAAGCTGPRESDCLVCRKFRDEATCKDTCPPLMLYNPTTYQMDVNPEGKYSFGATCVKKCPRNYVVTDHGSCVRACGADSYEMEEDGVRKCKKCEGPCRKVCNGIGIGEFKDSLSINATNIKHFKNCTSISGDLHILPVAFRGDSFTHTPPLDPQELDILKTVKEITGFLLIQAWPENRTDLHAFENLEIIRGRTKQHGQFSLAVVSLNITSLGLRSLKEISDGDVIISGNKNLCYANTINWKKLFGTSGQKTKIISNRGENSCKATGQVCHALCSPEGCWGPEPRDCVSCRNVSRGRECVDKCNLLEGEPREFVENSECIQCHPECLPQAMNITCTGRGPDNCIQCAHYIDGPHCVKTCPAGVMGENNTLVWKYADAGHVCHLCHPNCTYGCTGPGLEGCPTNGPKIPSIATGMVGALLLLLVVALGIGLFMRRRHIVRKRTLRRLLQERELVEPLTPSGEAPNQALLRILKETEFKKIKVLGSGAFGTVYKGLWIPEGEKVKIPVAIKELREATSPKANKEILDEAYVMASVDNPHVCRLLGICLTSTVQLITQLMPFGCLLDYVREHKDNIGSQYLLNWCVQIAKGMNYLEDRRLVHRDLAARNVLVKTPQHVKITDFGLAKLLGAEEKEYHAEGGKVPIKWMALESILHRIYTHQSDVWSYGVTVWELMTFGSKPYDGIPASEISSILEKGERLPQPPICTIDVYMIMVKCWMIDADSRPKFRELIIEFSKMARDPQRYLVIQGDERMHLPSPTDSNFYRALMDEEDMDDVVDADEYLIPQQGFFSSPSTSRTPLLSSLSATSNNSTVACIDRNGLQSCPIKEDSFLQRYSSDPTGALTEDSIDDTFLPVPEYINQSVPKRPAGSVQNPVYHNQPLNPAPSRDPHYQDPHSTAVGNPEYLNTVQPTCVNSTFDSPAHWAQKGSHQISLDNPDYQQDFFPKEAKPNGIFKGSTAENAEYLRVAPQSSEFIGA
For experiment [8], the target named is Follistatin-related protein 3 (Homo sapiens) (UniProt O95633). The experiment can be described thus: FSTL3 binders on small-molecule microarrays, primary screen, biochemical, small-molecule microarray, 635 nm fluorescence (AID 1105).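 Also: score merges emission near 667 nm and signal to noise per printed spot across three slides.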 As to conditions: FSTL3 binding, higher = more signal.
Sequence of Follistatin-related protein 3 (Homo sapiens) (O95633 whole entry, looked up): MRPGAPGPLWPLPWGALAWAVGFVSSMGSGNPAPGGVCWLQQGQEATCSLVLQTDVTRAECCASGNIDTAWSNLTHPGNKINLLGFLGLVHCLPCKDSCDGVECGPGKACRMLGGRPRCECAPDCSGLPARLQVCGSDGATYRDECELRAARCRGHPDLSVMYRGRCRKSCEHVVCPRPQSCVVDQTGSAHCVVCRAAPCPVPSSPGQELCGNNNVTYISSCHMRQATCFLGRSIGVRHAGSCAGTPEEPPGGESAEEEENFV
Experiment [9] addresses Dickkopf-related protein 1 (Homo sapiens) (UniProt O94907). The experiment can be described thus: DKK1 binders on small-molecule microarrays, primary screen, biochemical, small-molecule microarray, 635 nm fluorescence scan (AID 1106).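 Also: score merges emission near 667 nm with signal to noise over three replicate slides.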 The settings on record: DKK1 binding, higher = more signal.
For experiment [10], the system named is Inhibin beta A chain (activin A). The experiment can be described thus: INHBA (activin A) binders on microarrays, primary screen, biochemical, small-molecule microarray, 635 nm fluorescence scan (AID 1107).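 Also: mouse activin A protein probed at 4.33 µg/mL on printed slides; score merges bound-protein fluorescence near 667 nm with spot signal-to-noise.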 As to conditions: small-molecule microarray binding, higher = more signal.
Experiment [11] concerns Human papillomavirus type 1a protein E7 (residues 44-93). As to the kind of experiment: HPV1a E7 fragment binders on microarrays, primary screen, biochemical, small-molecule microarray, residues 44-93, 635 nm fluorescence (AID 1108).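 Also: E7 fragment applied at 1 µg/mL in TBST for 1 h at 4 C; score combines spot fluorescence with its signal to noise ratio.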 As to conditions: small-molecule microarray binding, fluorescence 635 nm; higher = more signal.
Experiment [12] can be described thus: modulators of HCV replicon luciferase signal, primary screen, HCV replication inhibitor project, Huh7 cells, luciferase reporter (AID 1109).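 Also: huh7 hepatoma cells harbouring a luciferase neomycin HCV replicon reporter; luciferase luminescence as measure of HCV replicon replication; test concentration not given here.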 The settings on record: 48 h, higher = more signal. (In general: Replicon systems follow genome replication, usually without infectious particles.)
Experiment [13] addresses Left-right determination factor 2 (Homo sapiens) (UniProt O00292). The experiment can be described thus: LEFTY2 binders on small-molecule microarrays, primary screen, biochemical, small-molecule microarray, 635 nm fluorescence scan (AID 1110). As to conditions: LEFTY2 binding, higher = more signal.
Experiment [14] has as its target Calmodulin-1 (Homo sapiens) (UniProt P0DP23). As to the kind of experiment: CALM1 binders on microarrays, EGTA buffer, profiling panel, biochemical, small-molecule microarray, Cy5-labelled CALM1 (AID 1111).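 Also: labelled calmodulin applied in Tris saline Tween buffer holding calcium plus EGTA and DTT.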 The settings on record: Cy5-CALM1 binding fluorescence, higher = more signal.
For experiment [15] the target is unchanged. The experiment can be described thus: calcium-bound CALM1 binders on microarrays, profiling panel, artefact control for SMM control-protein annotation, biochemical, small-molecule microarray, Cy5-labelled CALM1, plus calcium (AID 1112).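 Also: score merges spot fluorescence with signal to noise from triplicate slides.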 The settings on record: Cy5-CALM1 binding fluorescence, higher = more signal.
Experiment [16] is described as follows: small-molecule microarray binders of probe aWnt5a, primary screen, biochemical, biotinylated probe, 635/667 nm fluorescence (AID 1113).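 Also: score merges 667 nm fluorescence intensity with signal-to-noise per printed feature.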 As to conditions: higher = more signal.
Experiment [17] is described as follows: small-molecule microarray binders of probe aShh, primary screen, biochemical, biotinylated probe, 635/667 nm fluorescence (AID 1114).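 Also: probe is biotin-labelled aShh protein from a stem cell growth factor screen; measures binding of labelled protein to compounds printed on the slide; score merges feature fluorescence at 667 nm with signal-to-noise.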 The settings on record: higher = more signal.
Experiment [18] is described as follows: small-molecule microarray binders of probe aNog, primary screen, biochemical, biotinylated probe, 635/667 nm fluorescence (AID 1115).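 Also: probe is biotinylated aNog protein used at 0.15 µg/mL for 1 h at 4 C; z-score combines 667 nm fluorescence of each spot with its signal to noise.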 As to conditions: higher = more signal.
Experiment [19] has as its target Torsin-1A-interacting protein 1 (Homo sapiens) (UniProt Q5JTV8). As to the kind of experiment: LAP1 binders from COS7 cell lysate, primary screen, small-molecule microarray, 635/667 nm fluorescence (AID 1116). As to conditions: COS7-hLAP1 lysate binding, 635 nm fluorescence, higher = more signal.
Experiment [20] deals with Alpha-bungarotoxin (Bungarus multicinctus) (UniProt P60615). The experiment can be described thus: alpha-bungarotoxin binders on microarray, profiling panel, artefact control for SMM control protein annotation, biochemical, small-molecule microarray, Alexa647 label, 635/667 nm fluorescence (AID 1117). The settings on record: alpha-BTX-A647 binding fluorescence, higher = more signal.
Sequence of Alpha-bungarotoxin (Bungarus multicinctus) (P60615 whole entry, looked up): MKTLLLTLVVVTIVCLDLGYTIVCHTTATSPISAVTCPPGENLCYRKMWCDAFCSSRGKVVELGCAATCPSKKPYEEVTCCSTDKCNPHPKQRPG

Sequence of Dickkopf-related protein 1 (Homo sapiens) (O94907 whole entry, looked up): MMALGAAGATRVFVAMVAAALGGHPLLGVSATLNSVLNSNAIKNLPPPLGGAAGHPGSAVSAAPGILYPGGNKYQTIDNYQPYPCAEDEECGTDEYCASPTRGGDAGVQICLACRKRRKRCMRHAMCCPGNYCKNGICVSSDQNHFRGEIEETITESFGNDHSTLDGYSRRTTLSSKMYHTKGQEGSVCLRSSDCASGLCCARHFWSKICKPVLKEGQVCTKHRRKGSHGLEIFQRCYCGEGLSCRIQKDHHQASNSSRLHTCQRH
Sequence of Left-right determination factor 2 (Homo sapiens) (O00292 whole entry, looked up): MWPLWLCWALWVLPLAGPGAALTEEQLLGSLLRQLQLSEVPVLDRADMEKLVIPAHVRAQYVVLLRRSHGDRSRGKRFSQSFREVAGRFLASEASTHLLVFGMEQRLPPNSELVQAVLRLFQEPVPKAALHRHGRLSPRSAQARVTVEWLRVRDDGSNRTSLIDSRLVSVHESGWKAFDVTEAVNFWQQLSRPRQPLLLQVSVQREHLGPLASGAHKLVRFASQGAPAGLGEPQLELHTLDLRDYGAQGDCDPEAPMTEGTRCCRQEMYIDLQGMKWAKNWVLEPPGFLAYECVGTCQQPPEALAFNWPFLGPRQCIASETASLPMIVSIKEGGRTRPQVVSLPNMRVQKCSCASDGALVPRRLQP
Sequence of Torsin-1A-interacting protein 1 (Homo sapiens) (Q5JTV8 whole entry, looked up): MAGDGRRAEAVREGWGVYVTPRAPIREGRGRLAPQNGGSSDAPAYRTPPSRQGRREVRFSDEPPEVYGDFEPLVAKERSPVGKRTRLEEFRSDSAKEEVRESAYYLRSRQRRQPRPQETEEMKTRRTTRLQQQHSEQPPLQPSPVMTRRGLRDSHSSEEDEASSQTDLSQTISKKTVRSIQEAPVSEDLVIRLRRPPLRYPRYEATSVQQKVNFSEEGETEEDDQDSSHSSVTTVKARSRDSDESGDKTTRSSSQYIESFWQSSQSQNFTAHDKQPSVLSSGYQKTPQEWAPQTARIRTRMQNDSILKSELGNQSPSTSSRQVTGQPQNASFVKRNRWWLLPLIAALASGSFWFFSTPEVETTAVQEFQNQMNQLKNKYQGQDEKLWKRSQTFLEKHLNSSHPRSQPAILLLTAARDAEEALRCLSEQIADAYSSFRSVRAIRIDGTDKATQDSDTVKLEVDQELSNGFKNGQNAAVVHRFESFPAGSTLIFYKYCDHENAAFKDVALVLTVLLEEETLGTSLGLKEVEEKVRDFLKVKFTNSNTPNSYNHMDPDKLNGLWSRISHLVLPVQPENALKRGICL

As for `C=C(C(=O)CC[C@@H](OC(=O)c1ccccc1-c1ccccc1C(=O)O)c1ccc(OCCO)cc1)C(C)C`, the composite z-score in [1] is 0.994; in experiment [2], -0.0581; in experiment [3] it was -0.375; in [5] it was 1.22; in [6], 0.674; in experiment [7], 0.267. In addition, the composite z-score was found to be 1.08 in experiment [8]; 0.776 in [9]; 0.768 in [10]; 1.33 in [11]; 0.63 in [13]; 0.653 in [14]. In addition, the composite z-score in [15] was -0.698; in experiment [16] it was 0.0162; in experiment [17], 0.108; in [18] it was -0.095; in [19], 1.3; in experiment [20] it was 0.478. Moreover, the z-score in [4] is 0.379 (inactive); in experiment [12] it was -2.58.
Take `CCOC(=O)C[C@H]1[C@H](OC(=O)c2cc3ccccc3oc2=O)[C@@H](NC(=O)Cc2ccc(OC)cc2)c2cc(OCCCO)ccc2N1C(=O)Cc1ccc(OC)cc1`: the composite z-score is 0.776 in [1]; -0.249 in experiment [2]; -0.43 in experiment [3]; 0.703 in [5]; 0.382 in [6]; 0.455 in [7]. Further, the composite z-score in [8] is 0.789; in experiment [9], 0.328; in experiment [10], 0.156; in [11] it was 0.351; in [13], 0.594; in [14], -0.326. Also, the composite z-score was -0.54 in experiment [15]; -0.096 in [16]; -0.145 in [17]; -0.0428 in experiment [18]; 0.0475 in experiment [19]; 0.329 in experiment [20]. In addition, the figures for the z-score in experiment [4] and in [12] were -1.28 (inactive) and -1.73, respectively.
`C=CCN1C(=O)[C@@]2(O[C@@H](CCO)[C@H]([Si](C)(C)c3ccc(OC)cc3)[C@H]2C)c2cc(N3CCCCC3=O)ccc21`: the composite z-score is 0.774 in [1]; -0.0333 in experiment [2]; 0.0918 in [3]; 0.839 in [5]; 0.399 in experiment [6]; 0.169 in experiment [7]. In addition, the composite z-score in experiment [8] worked out at 0.547; in [9] it was 0.342; in experiment [10], 0.488; in [11] it was 1.36; in experiment [13], 0.264; in experiment [14] it was 0.721. The composite z-score in experiment [15] was 0.519; in [16], -0.091; in [17], 0.151; in experiment [18], 0.197; in experiment [19], 0.813; in [20], 1.14. For the same compound, the figures for the z-score in experiment [4] and in experiment [12] were -2.02 (inactive) and -3.29, respectively.
Consider `CCCCC(=C=CC[C@H](O)c1ccccc1OCCO)CCO`, for which the composite z-score is 0.653 in [1]; -0.182 in experiment [2]; -0.0244 in [3]; 0.27 in [5]; -0.123 in experiment [6]; -0.689 in [7]. Further, the composite z-score was -0.569 in [8]; -0.429 in [9]; 0.754 in experiment [10]; 0.5 in experiment [11]; -0.115 in experiment [13]; -0.541 in experiment [14]. Moreover, the composite z-score is -0.533 in experiment [15]; -0.0031 in experiment [16]; -0.108 in [17]; 0.0796 in [18]; 0.228 in experiment [19]; 0.124 in [20]. Besides, the z-score in [4] is -0.25 (inactive); in [12] it was -1.69.
On to `CO[C@H]1O[C@H](CO)[C@@H](OC(=O)Nc2ccccc2)[C@@H]2OC(=O)[C@@H](Cc3ccccc3)C/C=C/C[C@H](Cc3ccccc3)C(=O)O[C@@H]12`, for which the composite z-score was 1.46 in experiment [1]; -0.172 in experiment [2]; -0.0203 in experiment [3]; 0.73 in experiment [5]; 0.107 in [6]; -0.191 in experiment [7]. In addition, the composite z-score in [8] was 0.094; in experiment [9], 0.206; in experiment [10], 0.983; in experiment [11], 0.779; in experiment [13], -0.152; in [14] it was -0.0442. For the same compound, the composite z-score in [15] was -0.845; in experiment [16] it was -0.0721; in [17], -0.154; in experiment [18] it was -0.125; in experiment [19], 0.235; in [20] it was 0.224. The z-score is 0.0457 (inactive) in experiment [4] and -0.897 in experiment [12].
On to `COC(=O)C(CC#Cc1ccc2c(c1)[C@]1(C(=O)N2)[C@H](C(=O)N2CCCCCCC2)[C@H]2C(=O)O[C@H](c3ccccc3)[C@H](c3ccccc3)N2[C@@H]1c1ccc(OCCO)cc1)C(=O)OC`, for which the composite z-score in experiment [1] amounted to 2.26; in experiment [2], 2.85; in experiment [3], 1.58; in [5], 1.63; in [6], 1.5; in experiment [7], 1.94. The composite z-score came to 1.71 in [8]; 2.55 in experiment [9]; 1.73 in experiment [10]; 1.55 in experiment [11]; 1.76 in experiment [13]; 3.07 in experiment [14]. Further, the composite z-score in experiment [15] was 1.68; in [16], 1.63; in [17], 3.53; in experiment [18] it was 3.7; in experiment [19], 6.05; in experiment [20] it was 4.36. Also, the values for the z-score in experiment [4] and in [12] were 0.741 (inactive) and -1.57, respectively.
